Data: PubChem BioAssay AID588849 (Broad Institute, 2011)
Entries with a potency or affinity are not part of this list. The source made the active and inactive calls. The rule behind the calls is not given here.

Target: CAAX prenyl protease 2 (Homo sapiens) (UniProt Q9Y256)
Assay: inhibition of Ras-converting CAAX protease Rce1 – biochemical, yeast membranes, quenched-peptide fluorescence, cherry-pick, dose response (AID 588849)
Conditions: yeast membrane fractions expressing human Rce1, quenched-peptide fluorescence, 4 h; series mostly up to 10 µM

Chain of CAAX prenyl protease 2 (Homo sapiens) (Q9Y256 whole entry, looked up): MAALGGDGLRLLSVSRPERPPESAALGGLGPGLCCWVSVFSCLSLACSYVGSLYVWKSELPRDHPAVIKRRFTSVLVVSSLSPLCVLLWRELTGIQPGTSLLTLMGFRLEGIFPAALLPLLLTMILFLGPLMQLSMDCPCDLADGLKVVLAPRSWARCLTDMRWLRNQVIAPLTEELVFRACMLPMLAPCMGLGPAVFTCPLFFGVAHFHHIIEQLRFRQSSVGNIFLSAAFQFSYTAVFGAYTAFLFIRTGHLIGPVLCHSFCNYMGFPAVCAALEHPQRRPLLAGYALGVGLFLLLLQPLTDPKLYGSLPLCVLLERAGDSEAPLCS

outcome, inactive:
N=c1c2c(ncn1Cc1ccco1)Oc1ccc3ccccc3c1C2c1ccccc1 (configuration not stated)
Cc1ccc(-c2cc(-c3ccccc3)c(C#N)c(Br)n2)cc1
CCOc1cc(CNC2CCCC2)ccc1OCc1ccccc1Cl
COc1ccc(S(=O)(=O)N(CC(=O)N2CCCC2)Cc2ccccc2)cc1
CN(C)CC(C)(C)CNC(=S)NCc1ccc2c(c1)OCO2
c1ccc(Nc2cccc(Nc3ccccc3)n2)cc1
COc1ccc(-c2cn3ccccc3n2)cc1[N+](=O)[O-]
CCOc1ccc(-c2c(C(=O)N/N=C/c3cccs3)nnn2-c2nonc2N)cc1
O=C(O/N=C\c1ccc(N2CCCCC2)c([N+](=O)[O-])c1)c1cccc(C(F)(F)F)c1
CCOc1ccc(NC(=O)CCSc2ccc(C)cc2)cc1
CCC1CCCCN1C(=O)NC(=O)c1ccccc1 (configuration not stated)
COc1ccc(-c2cc(C(F)(F)F)nc(SCC(=O)NCc3cnn(C)c3C)n2)cc1OC
COC(=O)/C=c1\[nH]c2nnc(C)n2c1=O
COc1ccc(Br)cc1C(=O)Nc1cc(C)cc(C)c1
Nc1nnc(-c2ccncc2)s1
CCCCNC(=O)C(CC)Sc1nc2sc(C(=O)OC)c(C)c2c(=O)n1N (configuration not stated)
COc1ccc(OC)c(/C=N/NC(=O)Cn2ccnc2C)c1
c1ccc(-c2ccc(-c3cn4c(n3)CCC4)cc2)cc1
COc1cccc(-c2csc(N3CCN(C(=O)NC45CC6CC(CC(C6)C4)C5)CC3)n2)c1
CCOc1ccc(-n2c(SCc3ccc([N+](=O)[O-])cc3)nnc2-c2ccc(OC)cc2)cc1
CC(C)C[C@H](NC(=O)c1nc[nH]c1C(=O)N1CCNCC1)C(=O)OCc1ccccc1
CCCN(CCC)CCNC(=O)c1cc2c(-c3ccc(Cl)cc3)nn(C)c2s1
